# From PubChem
# NOD2 RIPK2 PPI: blocks binding of human NOD2 to RIPK2 | CHO BLA complementation NOD2-RIPK2, CCF4 ratio | inhibition, % at 4.98 µM | actives 0.38% (n = 360,000); in the data active = inhibition above about 21%;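 also: 0% = vehicle only and 100% = reference blocker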
# Target sequence (O43353 whole entry, looked up): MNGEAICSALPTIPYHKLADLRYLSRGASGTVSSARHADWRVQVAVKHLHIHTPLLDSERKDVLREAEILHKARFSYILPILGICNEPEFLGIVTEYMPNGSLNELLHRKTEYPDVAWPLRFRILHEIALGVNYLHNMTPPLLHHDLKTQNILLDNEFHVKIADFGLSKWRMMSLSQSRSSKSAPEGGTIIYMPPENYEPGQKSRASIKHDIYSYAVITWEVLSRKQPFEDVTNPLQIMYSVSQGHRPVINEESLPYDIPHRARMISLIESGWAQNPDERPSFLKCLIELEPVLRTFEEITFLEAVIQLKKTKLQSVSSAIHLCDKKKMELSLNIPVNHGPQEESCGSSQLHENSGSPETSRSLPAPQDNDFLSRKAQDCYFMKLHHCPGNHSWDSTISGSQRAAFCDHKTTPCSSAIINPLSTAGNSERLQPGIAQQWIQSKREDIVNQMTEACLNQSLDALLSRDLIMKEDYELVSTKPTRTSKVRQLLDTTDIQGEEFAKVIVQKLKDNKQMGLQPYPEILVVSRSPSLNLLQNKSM
# TLR9-MyD88 block: TLR9-MyD88 interaction inhibition | Q9NR96+Q99836 | CHO BLA complementation TLR9-MyD88, CCF4 FRET ratio | inhibition, % at 4.98 µM | actives 0.21% (n = 340,000);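 active = inhibition above the mean over all tested compounds plus 3 SD, cut at about 21% in these data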;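 also: 0% = DMSO only wells and 100% = clavulanate BLA inhibitor control wells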
# Myeloid diff 2: promotes myeloid progenitor differentiation | AID 624256 | calls only at 10 µM | ER-HoxA9 myeloid progenitors, lysozyme-GFP differentiation, flow cytometry | actives 1% (n = 360,000);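 active = normalized GFP-positive differentiation at or above the plate's own cutoff, the solvent-only control mean plus 3 SD; inconclusive = no clear call, values can overlap the other calls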;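 also: cells exposed to compound for four days before flow analysis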
# TLR4 MyD88 comp: blocks binding of human TLR4 to MyD88. O00206+Q99836. HeLa CL3-4 TLR4/MyD88 BLA complementation, FRET ratio. actives 0.18% (n = 200,000). inhibition, % at 8.4 µM. AID 861; in the data active = inhibition above about 25%;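 also: 0% = vehicle and 100% = reference inhibitor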
# TLR4 MyD88 cnf: confirmation of human TLR4-MyD88 binding inhibitors. inhibition, % at 8.4 µM. actives 50% (n = 350). HeLa CL3-4 BLA complementation, CCF4 FRET ratio. shares compounds with TLR4 MyD88 comp. AID 941;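 active = mean inhibition across three repeat runs above about 25% carried over from the earlier screen, limit read from the data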;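 also: plate controls were DMSO only for no effect and clavulanic acid blocking BLA at full dose for full effect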
# BLA inhibitor ct: inhibits beta-lactamase activity, counter-screen to TLR4-MyD88 binding inhibitors; inhibition, % at 8.4 µM; actives 63% (n = 350); shares compounds with TLR4 MyD88 comp; HeLa BLA reporter, CCF4 FRET ratio;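 active = mean inhibition over three repeats above about 26% taken from the earlier screen, limit read from the data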;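 also: HeLa cells stably expressing beta-lactamase reporter as counterscreen for TLR4-MyD88 inhibitors; 0% = DMSO and 100% = clavulanic acid full inhibition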
# TLR9-MyD88 conf: confirmation of human TLR9-MyD88 binding inhibitors; shares compounds with TLR9-MyD88 block; CHO TLR9/MyD88 BLA complementation, CCF4 FRET ratio; inhibition, % at 4.98 µM; actives 51% (n = 680);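 active = mean inhibition across three repeats above about 21% taken from the earlier screen, limit read from the data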;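 also: blue over green emission ratio reports constitutive TLR9 MyD88 association via BLA complementation; 0% = DMSO vehicle wells and 100% = clavulanate BLA inhibitor wells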
# BLA counter-1: non-selective beta-lactamase inhibitors in TLR9-MyD88 counter-screen; AID 540251; shares compounds with TLR9-MyD88 block; CHO-BLA cells, CCF4 FRET ratio, BLA reporter; actives 7% (n = 680); inhibition, % at 4.98 µM;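 active = mean inhibition above a 50% cutoff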;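 also: counterscreen of TLR9-MyD88 hits on CMV-driven BLA in CHO-K1 cells; 0% = DMSO alone and 100% = clavulanate blocking BLA; higher means less blue over green ratio so more BLA blockade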
# TLR9 CHO tox: CHO cell toxicity counter-screen for TLR9-MyD88 inhibitors; shares compounds with TLR9-MyD88 block; TLR9-MyD88 CHO cells cytotoxicity, luminescence; inhibition, % at 4.98 µM; actives 39% (n = 680); AID 588336; in the data active = inhibition above about 11%
# NOD2-RIPK2 conf: NOD2-RIPK2 interaction inhibition confirmed; inhibition, % at 4.98 µM; actives 70% (n = 1,200); CHO cells, NOD2-RIPK2 BLA complementation, CCF4 FRET; shares compounds with NOD2 RIPK2 PPI;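 active = mean inhibition across replicates above a set limit taken from the earlier primary screen, cut at about 21% in these data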;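 also: 0% = DMSO-only wells and the high end = clavulanate BLA-blocked wells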
# BLA counter-2: counter-screen for NOD2-RIPK2 interaction inhibitors: BLA reporter; shares compounds with NOD2 RIPK2 PPI; CHO BLA reporter, CCF4 FRET ratio, counterscreen; inhibition, % at 4.98 µM; actives 57% (n = 1,200); AID 624371;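 active = mean inhibition above the low-control mean inhibition plus three low-control SD, cut at about 11% in these data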;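 also: 0% = DMSO only wells and 100% = clavulanate high control wells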
# An asterisk follows results filed as active; i = inactive; ? = inconclusive; . = no result shown; + = active, no number. Most compounds without a hit are left out; they make up all but 1.5% or so of the library.
SMILES,NOD2 RIPK2 PPI,TLR9-MyD88 block,Myeloid diff 2,TLR4 MyD88 comp,TLR4 MyD88 cnf,BLA inhibitor ct,TLR9-MyD88 conf,BLA counter-1,TLR9 CHO tox,NOD2-RIPK2 conf,BLA counter-2
C=CCN1C(=O)c2cccc3c(N4CCCCC4)ccc(c23)C1=O,22*,8,i,51*,36*,61*,.,.,.,61*,64*
O=[N+]([O-])c1ccc(N/N=C\c2cccn2-c2ccccc2)nc1,46*,34*,i,41*,40*,62*,-14,29,9,52*,54*
CC1(C)CC(=O)C2=C(C1)OC1=C(C(=O)CC(C)(C)C1)C2c1ccc(O)cc1O,67*,15,i,34*,24,-8,.,.,.,79*,-2
CCN(CC)c1ccc(-c2nc3cnccn3c2NC2CCCC2)cc1,22*,36*,i,52*,31*,61*,37*,40,1,56*,66*
OCCCc1nc2n(n1)C(c1ccccc1)C=C(c1ccccc1)N2 (stereo not given),64*,40*,i,35*,28*,50*,32*,32,3,.,.
CC1=Nc2cc(C(=O)O)ccc2Sc2ccc(Br)cc21,0,0,i,7,.,.,.,.,.,.,.
O=C(/C=C/c1c[nH]c2ccccc12)c1cccc2ccccc12,20,36*,i,33*,22,47*,23*,23,8,.,.
O=C(Nc1ccccc1SC(=O)c1ccccc1)c1ccccc1,-8,-9,i,.,.,.,.,.,.,.,.
O=C1/C(=C/C=C/c2ccccc2)Oc2c1ccc(O)c2CN1CCN(CCO)CC1,6,10,i,.,.,.,.,.,.,.,.
COCCN(CC(=O)NC1CCCCC1)C(=O)/C=C/C(=O)c1ccc(OC)cc1O,50*,21,.,31*,27*,-8,.,.,.,91*,12*
CN(C)CCCN1C(=O)c2cccc3c([N+](=O)[O-])ccc(c23)C1=O,82*,70*,?,86*,86*,109*,55*,72*,95*,90*,77*
COc1ccc(/C=c2/sc3n(c2=O)C(c2ccccc2OC)C2=C(N=3)c3ccccc3CC2)cc1O (stereo not given),35*,17,i,27*,18,45*,.,.,.,26*,31*
CCN(Cc1ccccc1)C(=O)C1CCN(Cc2ccc(SC)cc2)CC1,6,1,i,-3,.,.,.,.,.,.,.
CC(C)C[C@@H](COCc1cccc(Cl)c1)N1CCN(C(=O)c2ccc(C(F)(F)F)cc2)CCC1=O,-10,.,i,.,.,.,.,.,.,.,.
O=[N+]([O-])c1ccc(-c2ccc(/C=N/Nc3nc(NCc4ccccc4)nc(N4CCOCC4)n3)o2)cc1,10,36*,+,55*,47*,76*,29*,31,3,.,.
O=C1Nc2ccccc2N=C(c2ccc3c(c2)OCO3)C1N(C(=O)c1ccc2ccccc2c1)C1CC1 (stereo not given),0,.,i,.,.,.,.,.,.,.,.
CCCCN(C)C(=O)c1ccc(Nc2nc(C(N)Cc3ccc(C(F)(F)F)cc3)cs2)nc1 (stereo not given),7,.,i,.,.,.,.,.,.,.,.
CCc1nc2ccc(C(=O)N3CCN(C(=O)c4ccco4)CC3)cn2c1N(CCC(C)C)CCN(C)C,5,.,i,.,.,.,.,.,.,.,.
